Results from the supplement of paper PMC10849652.
About 8,800 targets were measured; listed, in parts, are those with a hit and a random draw of the rest. About 0.5% of all pairs of compound and target were hits. A number with no mark means an inactive call.

How the values were obtained:
Assay in all cases: log2 fold change, soluble protein after heating vs DMSO (PISA); higher = thermal stabilisation; K562 lysate, 10 uM; active = over 0.2 and 3.5 SD of the protein, either way, in both replicates (recomputed)
[1] = compound: CN1CC[C@H](c2c(O)cc(O)c3c(=O)cc(-c4ccccc4Cl)oc23)[C@H](O)C1 [alvocidib]
Summary of the method: (§1)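 Pellets of K562 cells were dounce-homogenised in PBS pH 7.4 with 1 mM MgCl2, and the crude extract was held at 1 mg/mL protein for a 30 min treatment with 10 μM compound. Aliquots were heated for 3 min over 48°C-58°C and pooled before NP-40 was added to 0.5% at 4°C. The supernatant from 21,000xg for 90 min was quantified by TMTpro 16plex LC-MS/MS with channel sums equalised. Values are reported from duplicates as log-two fold change in thermal stability relative to solvent controls.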

[2] = compound: CN1CCc2c(c3ccccc3n2Cc2ccc(C(=O)NO)cc2)C1 [Tubastatin A]
Summary of the method: as §1

[3] = compound: CNC(=O)C1=CC=CC=C1NC2=NC(=NC=C2Cl)NC3=C(C=C(C=C3)N4CCOCC4)OC
Summary of the method: as §1

[4] = compound: CNC(=O)c1ccc(Nc2ncc(C(F)(F)F)c(NCc3nccnc3N(C)S(C)(=O)=O)n2)cc1 [defactinib]
Summary of the method: as §1

[5] = compound: CNc1nc(-c2ccc3c(N)n[nH]c3c2)cc(N2C[C@@H](C(=O)NC3CCCCC3)CC[C@H]2C)n1
Summary of the method: as §1

[6] = compound: COC(=O)N[C@@H](C)CNc1nccc(-c2cn(C(C)C)nc2-c2cc(Cl)cc(NS(C)(=O)=O)c2F)n1 [encorafenib]
Summary of the method: as §1

[7] = compound: COC(=O)[C@H](CCSC)NC(=O)C1=C(C=C(C=C1)NC[C@H](CS)N)C2=CC=CC=C2
Summary of the method: as §1

[8] = compound: COc1cc(Nc2ncc3c(n2)-c2ccc(Cl)cc2C(c2c(F)cccc2OC)=NC3)ccc1C(=O)O [alisertib]
Summary of the method: as §1

[9] = compound: COc1cc2nc(-c3cc(F)ccc3O)nc(N[C@@H]3CNC[C@H]3C(C)(C)O)c2cc1OC
Summary of the method: as §1

[10] = compound: COc1cc2ncnc(Nc3ccc(F)c(Cl)c3)c2cc1OCCCN1CCOCC1 [gefitinib]
Summary of the method: as §1

Sequence of UniProt O94760 (O94760 whole entry, looked up): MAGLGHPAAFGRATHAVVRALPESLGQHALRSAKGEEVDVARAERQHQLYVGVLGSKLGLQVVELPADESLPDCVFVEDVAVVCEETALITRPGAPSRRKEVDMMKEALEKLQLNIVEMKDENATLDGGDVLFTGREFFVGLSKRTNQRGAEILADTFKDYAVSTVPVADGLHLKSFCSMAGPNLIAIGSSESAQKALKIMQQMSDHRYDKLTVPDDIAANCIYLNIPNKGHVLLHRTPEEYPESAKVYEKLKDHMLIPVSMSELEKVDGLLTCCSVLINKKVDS
Sequence of UniProt P09543 (P09543 whole entry, looked up): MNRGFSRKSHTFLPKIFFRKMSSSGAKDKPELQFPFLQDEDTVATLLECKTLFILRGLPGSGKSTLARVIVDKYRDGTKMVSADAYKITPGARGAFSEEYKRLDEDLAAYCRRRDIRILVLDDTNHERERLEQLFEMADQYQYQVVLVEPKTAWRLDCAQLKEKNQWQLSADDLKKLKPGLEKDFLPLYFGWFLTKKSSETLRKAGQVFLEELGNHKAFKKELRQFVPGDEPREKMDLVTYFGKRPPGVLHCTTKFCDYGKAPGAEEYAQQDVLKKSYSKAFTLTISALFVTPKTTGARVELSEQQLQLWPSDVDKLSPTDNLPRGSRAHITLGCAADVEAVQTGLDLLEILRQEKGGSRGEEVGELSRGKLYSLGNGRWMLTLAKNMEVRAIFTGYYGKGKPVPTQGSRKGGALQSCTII
Sequence of UniProt Q6P3W2 (Q6P3W2 whole entry, looked up): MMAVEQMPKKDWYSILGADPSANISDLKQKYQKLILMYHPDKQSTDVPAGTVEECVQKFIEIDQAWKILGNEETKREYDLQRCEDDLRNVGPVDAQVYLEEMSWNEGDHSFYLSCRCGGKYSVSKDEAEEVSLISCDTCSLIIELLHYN
Sequence of UniProt O76075 (O76075 whole entry, looked up): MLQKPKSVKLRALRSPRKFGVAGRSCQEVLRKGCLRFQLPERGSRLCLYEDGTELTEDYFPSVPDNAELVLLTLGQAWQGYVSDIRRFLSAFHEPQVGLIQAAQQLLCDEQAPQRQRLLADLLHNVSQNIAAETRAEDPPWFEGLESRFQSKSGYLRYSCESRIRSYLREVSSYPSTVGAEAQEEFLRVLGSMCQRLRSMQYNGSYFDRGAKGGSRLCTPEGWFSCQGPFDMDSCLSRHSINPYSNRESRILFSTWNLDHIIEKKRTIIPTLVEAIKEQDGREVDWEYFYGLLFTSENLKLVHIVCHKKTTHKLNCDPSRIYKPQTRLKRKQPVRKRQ
Sequence of UniProt Q92564 (Q92564 whole entry, looked up): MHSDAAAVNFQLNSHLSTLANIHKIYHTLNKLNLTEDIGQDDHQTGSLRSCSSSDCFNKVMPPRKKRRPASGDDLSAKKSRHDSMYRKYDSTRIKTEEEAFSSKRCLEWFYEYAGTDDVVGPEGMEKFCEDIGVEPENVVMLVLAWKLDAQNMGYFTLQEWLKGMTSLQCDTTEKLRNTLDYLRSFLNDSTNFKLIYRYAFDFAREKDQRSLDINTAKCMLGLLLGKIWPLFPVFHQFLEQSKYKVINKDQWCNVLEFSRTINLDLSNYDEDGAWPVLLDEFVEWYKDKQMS
Sequence of UniProt Q9UP83 (Q9UP83 whole entry, looked up): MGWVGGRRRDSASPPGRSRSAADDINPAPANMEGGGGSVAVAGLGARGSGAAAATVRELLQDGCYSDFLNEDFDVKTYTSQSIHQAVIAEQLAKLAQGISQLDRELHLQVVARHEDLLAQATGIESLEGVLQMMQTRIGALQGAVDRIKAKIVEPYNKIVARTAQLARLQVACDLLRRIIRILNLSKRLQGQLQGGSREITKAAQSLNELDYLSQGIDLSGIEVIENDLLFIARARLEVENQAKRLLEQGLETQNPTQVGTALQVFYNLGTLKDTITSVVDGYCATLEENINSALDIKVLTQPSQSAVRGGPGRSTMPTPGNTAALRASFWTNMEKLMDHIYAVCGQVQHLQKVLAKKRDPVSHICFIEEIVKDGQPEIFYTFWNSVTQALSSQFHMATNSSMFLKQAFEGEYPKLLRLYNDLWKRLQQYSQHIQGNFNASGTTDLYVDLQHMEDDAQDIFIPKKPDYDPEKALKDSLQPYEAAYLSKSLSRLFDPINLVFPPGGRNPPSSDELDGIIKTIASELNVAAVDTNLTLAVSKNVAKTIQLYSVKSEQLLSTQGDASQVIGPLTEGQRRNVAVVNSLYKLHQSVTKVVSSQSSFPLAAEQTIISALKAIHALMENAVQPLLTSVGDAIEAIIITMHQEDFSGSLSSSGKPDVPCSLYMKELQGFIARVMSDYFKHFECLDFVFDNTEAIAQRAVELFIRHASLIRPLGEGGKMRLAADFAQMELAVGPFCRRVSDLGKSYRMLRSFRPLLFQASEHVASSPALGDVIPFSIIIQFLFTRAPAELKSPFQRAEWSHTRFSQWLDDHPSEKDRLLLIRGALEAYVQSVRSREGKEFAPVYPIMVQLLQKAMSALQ
Sequence of UniProt Q9P0U4 (Q9P0U4 whole entry, looked up): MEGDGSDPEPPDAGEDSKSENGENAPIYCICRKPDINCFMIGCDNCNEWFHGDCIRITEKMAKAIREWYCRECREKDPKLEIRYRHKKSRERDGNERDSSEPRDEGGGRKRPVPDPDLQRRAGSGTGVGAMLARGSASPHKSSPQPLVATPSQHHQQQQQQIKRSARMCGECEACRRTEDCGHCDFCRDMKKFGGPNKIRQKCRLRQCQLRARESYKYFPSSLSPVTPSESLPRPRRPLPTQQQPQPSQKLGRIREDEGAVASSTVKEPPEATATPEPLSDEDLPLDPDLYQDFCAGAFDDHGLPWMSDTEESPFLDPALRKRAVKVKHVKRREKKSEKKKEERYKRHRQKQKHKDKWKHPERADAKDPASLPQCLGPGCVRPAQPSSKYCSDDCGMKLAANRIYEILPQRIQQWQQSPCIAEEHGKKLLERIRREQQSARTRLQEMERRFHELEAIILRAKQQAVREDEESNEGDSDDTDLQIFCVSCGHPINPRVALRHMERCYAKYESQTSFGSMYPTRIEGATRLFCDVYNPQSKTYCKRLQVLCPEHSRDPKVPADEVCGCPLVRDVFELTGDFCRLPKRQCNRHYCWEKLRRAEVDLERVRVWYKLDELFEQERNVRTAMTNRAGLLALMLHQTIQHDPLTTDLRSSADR
Sequence of UniProt P99999 (P99999 whole entry, looked up): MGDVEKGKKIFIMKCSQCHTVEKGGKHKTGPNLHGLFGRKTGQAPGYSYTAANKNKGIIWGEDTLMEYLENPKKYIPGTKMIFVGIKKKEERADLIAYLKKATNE
Sequence of UniProt Q99766 (Q99766 whole entry, looked up): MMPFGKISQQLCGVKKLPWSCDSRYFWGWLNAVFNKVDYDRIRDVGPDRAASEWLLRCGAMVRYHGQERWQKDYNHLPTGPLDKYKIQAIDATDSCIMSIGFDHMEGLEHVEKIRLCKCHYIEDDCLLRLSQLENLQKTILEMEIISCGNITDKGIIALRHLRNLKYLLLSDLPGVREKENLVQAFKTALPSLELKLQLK
Sequence of UniProt Q9UBU7 (Q9UBU7 whole entry, looked up): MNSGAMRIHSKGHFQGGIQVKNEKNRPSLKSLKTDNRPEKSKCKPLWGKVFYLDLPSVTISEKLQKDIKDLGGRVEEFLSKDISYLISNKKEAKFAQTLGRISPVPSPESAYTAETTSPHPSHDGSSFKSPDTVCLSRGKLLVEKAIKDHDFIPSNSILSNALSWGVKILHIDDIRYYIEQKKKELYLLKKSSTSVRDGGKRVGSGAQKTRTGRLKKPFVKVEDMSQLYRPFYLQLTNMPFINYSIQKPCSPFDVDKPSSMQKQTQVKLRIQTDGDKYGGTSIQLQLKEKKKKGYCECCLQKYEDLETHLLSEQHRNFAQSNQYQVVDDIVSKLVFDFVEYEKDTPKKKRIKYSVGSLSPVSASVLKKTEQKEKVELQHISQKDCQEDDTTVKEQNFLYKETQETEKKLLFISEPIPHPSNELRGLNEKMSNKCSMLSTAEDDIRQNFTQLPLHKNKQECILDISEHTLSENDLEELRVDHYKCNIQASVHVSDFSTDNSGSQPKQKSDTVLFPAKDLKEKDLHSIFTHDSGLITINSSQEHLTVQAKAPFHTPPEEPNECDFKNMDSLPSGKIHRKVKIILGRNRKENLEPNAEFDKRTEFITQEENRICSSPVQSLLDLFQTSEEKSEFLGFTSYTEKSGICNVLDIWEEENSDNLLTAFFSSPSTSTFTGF
Sequence of UniProt Q9H9E3 (Q9H9E3 whole entry, looked up): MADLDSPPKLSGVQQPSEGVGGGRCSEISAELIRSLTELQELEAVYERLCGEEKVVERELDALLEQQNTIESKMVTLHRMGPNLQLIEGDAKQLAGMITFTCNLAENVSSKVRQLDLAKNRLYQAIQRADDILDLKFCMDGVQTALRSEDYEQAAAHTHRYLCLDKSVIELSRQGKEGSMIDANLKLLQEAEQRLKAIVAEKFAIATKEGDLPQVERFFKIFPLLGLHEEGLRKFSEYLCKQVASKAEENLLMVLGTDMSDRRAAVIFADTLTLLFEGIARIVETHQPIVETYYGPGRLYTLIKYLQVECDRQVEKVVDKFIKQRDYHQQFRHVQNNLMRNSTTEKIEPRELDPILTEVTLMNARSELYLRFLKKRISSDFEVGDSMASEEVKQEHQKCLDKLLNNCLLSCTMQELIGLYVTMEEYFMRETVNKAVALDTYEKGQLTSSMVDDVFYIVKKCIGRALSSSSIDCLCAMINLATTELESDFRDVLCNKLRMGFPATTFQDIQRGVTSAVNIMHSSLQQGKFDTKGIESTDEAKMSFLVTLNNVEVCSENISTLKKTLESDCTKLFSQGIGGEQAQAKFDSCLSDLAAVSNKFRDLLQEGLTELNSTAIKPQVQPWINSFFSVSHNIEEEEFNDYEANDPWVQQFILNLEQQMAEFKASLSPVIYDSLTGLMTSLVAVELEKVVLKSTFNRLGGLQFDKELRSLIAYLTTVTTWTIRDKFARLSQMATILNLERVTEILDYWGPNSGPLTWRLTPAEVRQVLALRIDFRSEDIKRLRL
Sequence of UniProt P24311 (P24311 whole entry, looked up): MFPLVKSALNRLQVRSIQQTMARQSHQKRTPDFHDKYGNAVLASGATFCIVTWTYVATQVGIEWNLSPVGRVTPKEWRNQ

Target	log2 fold change [1]	log2 fold change [2]	log2 fold change [3]	log2 fold change [4]	log2 fold change [5]	log2 fold change [6]	log2 fold change [7]	log2 fold change [8]	log2 fold change [9]	log2 fold change [10]
COX7B (UniProt P24311)	0.013	0.02	0.112	0.042	-0.014	-0.022	0.315 (active)	0.028	0.018	-0.139
DDX39A (UniProt O00148)	-0.017	-0.171	-0.006	0.003	-0.025	0.001	0.163	-0.026	0.004	0.009
CTPS2 (UniProt Q9NRF8)	-0.01	0.015	-0.009	0.01	-0.006	0.01	-0.043	-0.017	0.011	0.011
DFFB (UniProt O76075)	-0.042	-0.007	-0.022	-0.033	-0.022	-0.012	0.015	-0.006	0.011	0.231 (active)
CKAP2 (UniProt Q8WWK9)	-0.059	-0.009	0.071	-0.075	0.028	0.097	-0.092	-0.044	0.049	0.06
CXXC1 isoform 2 (UniProt Q9P0U4)	-0.003	-0.138	-0.021	-0.004	0.468 (active)	-0.032	0.152	0.069	0.068	0.015
CLPTM1L (UniProt Q96KA5)	0.001	-0.064	-0.131	0.015	-0.204	0.021	-0.029	0.054	-0.097	0.011
DCP2 (UniProt Q8IU60)	0.023	-0.195	-0.013	-0.045	0	0	-0.117	-0.02	0	0.041
DDX54 isoform 2 (UniProt Q8TDD1)	-0.037	-0.047	0.017	-0.05	-0.03	0.084	0.025	0.023	0.006	-0.089
COG4 (UniProt Q9H9E3)	0.028	-0.131	0.025	0.029	-0.003	0.079	0.011	0.016	0.022	0.009
CYCS (UniProt P99999)	-0.003	0.027	0.009	0.04	0.018	-0.004	-0.04	-0.019	-0.002	0.003
CMBL (UniProt Q96DG6)	0.006	0.001	-0.012	-0.051	0.013	-0.051	-0.009	0.001	0.038	0.03
CLP1 (UniProt Q92989)	-0.103	-0.179	0.004	0.071	-0.037	0.02	0.023	-0.002	0.031	0.033
DNAH5 (UniProt Q8TE73)	-0.189	0.073	-0.032	-0.014	-0.051			-0.029	-0.019	0.052
CWC22 (UniProt Q9HCG8)	0.112	-0.035	0	-0.026	-0.036	0.046	0.093	-0.065	-0.058	-0.028
COMT (UniProt P21964)	0.012	-0.162	-0.016	0.016	-0.013	0.028	0.059	0.022	0.025	0.013
DNAJC24 (UniProt Q6P3W2)	0.079	0.001	-0.017	0.009	-0.088	0.037	-0.027	-0.017	-0.006	-0.038
DCUN1D4 isoform 3 (UniProt Q92564)	-0.276	0.081	0.003	0.014	0.035	0.034	0.131	0.055	-0.043	-0.049
DNA2 (UniProt P51530)	-0.116	-0.15	-0.009	-0.039	-0.035	0.123	-0.098	-0.007		0.036
DMAC2L (UniProt Q99766)	0.029	0	-0.056	0.022	0.018	0.016	-1.03 (active)	0.074	0.031	0.061
CNP (UniProt P09543)	-0.005	-0.06	0.011	0.028	-0.03	0.02	-0.003	0.029	0	-0.025
DBF4 (UniProt Q9UBU7)	-0.118	-0.072	-0.025	-0.023	-0.058	0.04	-0.072	-0.028		-0.029
COG5 isoform 2 (UniProt Q9UP83)	0.02	-0.051	0.04	-0.005	-0.015	-0.025	-0.037	-0.012	-0.053	0.027
COPZ1 isoform 4 (UniProt P61923)	0.084	0.055	0.081	0.166	-0.093	-0.011	-0.049	0.045	-0.077	-0.142
DDAH1 (UniProt O94760)	0.015	0.007	0.037	0.014	-0.002	0	0.009		0.003	
DARS (UniProt P14868)	0.012	-0.119	-0.012	0.012	-0.061	0.028	0.049	0.038	0.003	-0.014
DCTN1 (UniProt Q14203)	0.03	-0.048	0.009	0.008	-0.02	0.008	0.119	-0.019	0.01	-0.002
CNNM2 (UniProt Q9H8M5)	-0.049	-0.105	0.007	0.065	-0.01	-0.048	0.033		-0.003	
CLCN3 (UniProt P51790)	-0.03	-0.012	-0.042	-0.024	-0.194	0.05	0.003	0.005	-0.043	0.029
CNOT4 isoform 6 (UniProt O95628)	0.015	-0.011	-0.009	0.001	-0.069	0.076	-0.051	-0.003	-0.041	-0.007
